In test [1] the test system is Zika virus NS2B-NS3 protease (unlinked complex). The experiment in a line: Primary screen GU Rhodamine qHTS for Zika virus inhibitors: Unlinked NS2B-NS3 protease assay (AID 1347159). Also: % is scaled to controls: 0 for no effect and ±100 for the full control effect; nearly all actives have a fitted effect of over 60% in size. A digest of the protocol: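 Percent inhibition derives from the 15-min fluorescence change (ex 480, em 540 nm), normalized to no-enzyme and no-inhibitor wells. Reactions contained 25 nM NS2B-NS3 complex and 1.5 microM substrate in 10 mM Tris-HCl pH 8.0.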

In test [2] the test system is Zika virus NS2B-NS3 protease (linked construct). The experiment in a line: Primary screen NINDS Rhodamine qHTS for Zika virus inhibitors (AID 1347160). Also: nearly all actives have a fitted effect of over 55% in size. A digest of the protocol:
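In 10 mM Tris-HCl pH 8.0 containing 0.01% Tween 20, linked NS2B-NS3 protease (25 nM final) is exposed to test compounds for 15 min. Cleavage of 1.5 microM Rhodamine110 substrate is tracked by fluorescence over 15 min.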

Test [3] concerns the target Calcium and integrin-binding protein 1 (Homo sapiens) (UniProt Q99828). The experiment in a line: Primary qHTS for Identification of Calcium Integrin Binding Protein 1 (CIB1) Competitor (AID 1508620).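 Also: GST tagged CIB1 binding a fluorescein labelled alphaIIb integrin peptide tracer; top concentration of the series differs between compounds; % is scaled to controls: 0 for no effect and ±100 for the full control effect.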 A digest of the protocol: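 Fluorescence polarization competition: CIB1-GST (1 uM final) preincubated with compound 15 min at room temperature, then FITC-labeled alphaIIb peptide (100 nM final) added for another 15 min. Polarization read at Ex 480/Em 540.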
On the technique in general: In qHTS, concentration-response curves come from the screen itself.

The nature of test [4]: Primary qHTS for inhibitors of nuclear receptor binding SET domain protein 2 (NSD2) in an isogenic RCH-ACV NSD2 p.E1099K mutant (9B) (AID 1645876). Also: potency is read from the fitted curve at half-maximal effect; nearly all actives have a fitted effect of over 70% in size.
Test [5] in a line: Primary qHTS for inhibitors of nuclear receptor binding SET domain protein 2 (NSD2) in an RCH-ACV wild type WT cells (2C) (AID 1645877). Also: potency is read from the fitted curve at half-maximal effect; nearly all actives have a fitted effect of over 70% in size.
In test [6] the target is Glutathione peroxidase 1 (Homo sapiens) (UniProt P07203). The experiment in a line: Primary qHTS Assay for Inhibitors of Recombinant Selenoprotein Glutathione Peroxidase 1 (GPX1) (AID 1845191). Also: nearly all actives have a fitted effect of over 65% in size. A digest of the protocol:
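Recombinant GPX1 (10 nM final) was preincubated with compound for 30 min at room temperature, then reacted with 1 mM GSH, 0.5 mM CHP, 0.5 mM NADPH and 100 nM glutathione reductase; NADPH fluorescence (340/450 nm) was read at 0 and 15 min.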

For test [7], the target named is Phospholipid hydroperoxide glutathione peroxidase GPX4 (Homo sapiens) (UniProt P36969). The experiment in a line: Primary qHTS Assay for Inhibitors of Recombinant Selenoprotein Glutathione Peroxidase 4 (GPX4) (AID 1845192). Also: nearly all actives have a fitted effect of over 65% in size. As to conditions: outcome: dose series up to 50 µM unless noted. A digest of the protocol:
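GR-coupled readout: 100 nM GR, 1 mM GSH, 0.5 mM NADPH; NADPH fluorescence (ex 340/em 450 nm) read at t=0 and after 15 min RT. GPX4 200 nM, preincubated 30 min with compound; substrate 0.5 mM CHP.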

Test [8] concerns the target Luciferin 4-monooxygenase (Photinus pyralis) (UniProt P08659). The experiment in a line: Primary firefly luciferase (FLuc) qHTS assay for identification of artifact compounds. (AID 1845220). Also: nearly all actives have a fitted effect of over 60% in size. A digest of the protocol: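 In this counter-screen for luciferase artifacts, test compounds met substrate (10 uM each luciferin and ATP) before 10 nM enzyme started the reaction. Light output was measured 5 min later.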

Test [9] deals with Nanoluciferase (engineered Oplophorus gracilirostris luciferase). The experiment in a line: Primary Nanoluciferase (NLuc) qHTS assay for identification of artifact compounds. (AID 1845222).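 Also: NLuc secreted into diluted conditioned medium of S16 cells; 0% = DMSO and -100% = no enzyme.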 A digest of the protocol: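 Using secreted nanoluciferase in S16 culture medium (0.22 um filtered, 1:55 dilution), compounds were preincubated 15 min at RT. Signal was generated with Nano-Glo reagent (1:100) over 5 min.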

Test [10] in a line: Primary redox qHTS assay for identification of artifact compounds. (AID 1845223).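 Also: 0% = DMSO and 100% = reference compound.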 A digest of the protocol:
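Amplex Red (25 uM) and HRP (250 mU/mL) in HBSS, with compounds for 15 min, then 250 uM DTT for 30 min, room temperature, dark. Fluorescence 525/598 nm read; normalized to DMSO and 10 uM DA3003; Hill fit.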

Test [11] is described as follows: qHTS drug screen for cell cycle checkpoint inhibitors in PARPi-resistant BRCA-mutant ovarian cancer cell lines. (AID 1963452; calls by dose curve). As to conditions: PEO1/OlaR viability, CellTiter-Glo luminescence, 96 h, stronger effect = lower value. A digest of the protocol: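 PEO1, PEO4 and PEO1/OlaR ovarian cancer cells, 600 per well, exposed 96 h at 37C to a dilution series. Viability read by CellTiter-Glo luminescence, normalized to DMSO and empty wells; activity summarized as Z-AUC.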

The subject of another test is HeLa. The experiment in a line: Primary qHTS to identify gynecologic anti-cancer compounds using libraries of approved drugs and bioactive compounds (AID 1345084). Also: nearly all actives have a fitted effect of over 55% in size. Also: potency is read from the fitted curve at half-maximal effect. As to conditions: Gynecologic cancer cell panel viability, ATPlite luminescence, 48 h; series mostly up to 57.5 µM. A digest of the protocol: (§1)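 In this quantitative HTS, cell killing is estimated from loss of ATP-dependent luciferase light. Cells see five compound concentrations over a 48 h exposure.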

For another test, the system named is Hek293T. The description is as above. The note with it: Gynecologic cancer cell panel viability, ATPlite luminescence, 48 h, control line for the selectivity index; series mostly up to 57.5 µM. A digest of the protocol: as §1
In general terms: In ATP-based viability assays light output follows the ATP content of the culture.

A short description of test [12]: P-glycoprotein substrates identified in KB-8-5-11 adenocarcinoma cell line, qHTS therapeutic library screen (AID 1346987). Also: potency is read from the fitted curve at half-maximal effect; nearly all actives have a fitted effect of over 65% in size. A digest of the protocol:
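KB-8-5-11: colchicine-selected sub-line of KB-3-1 over-expressing P-gp; assay medium lacked colchicine. 72 h drug exposure at 37 degree C, CellTiter-Glo.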

The test system of another test is JEG-3. The experiment in a line: Primary qHTS to identify gynecologic anti-cancer compounds using libraries of approved drugs and bioactive compounds (AID 1345084). Also: nearly all actives have a fitted effect of over 55% in size. Also: potency is read from the fitted curve at half-maximal effect. The note with it: Gynecologic cancer cell panel viability, ATPlite luminescence, 48 h; series mostly up to 57.5 µM. A digest of the protocol: as §1
A further test concerns OV90. Described as above. As to conditions: Gynecologic cancer cell panel viability, ATPlite luminescence, 48 h; series mostly up to 57.5 µM. A digest of the protocol:
as §1

The next test concerns Tov112D. The test is described as above. The note with it: Gynecologic cancer cell panel viability, ATPlite luminescence, 48 h; series mostly up to 57.5 µM. A digest of the protocol:
as §1

The structures appear in SMILES notation. Records with an inconclusive call do not appear. Calls of active or inactive are those of the source. Unless noted, calls follow the shape of the dose curve; as a rule, active = well fitted curve in the direction sought with a large enough effect; inconclusive = small, poorly fitted or top-dose-only effect, or another doubt; inactive = no such curve, though single readings can be large; an effect the other way counts as inactive or inconclusive.

Glutathione peroxidase 1 (Homo sapiens), sequence (P07203 whole entry, looked up): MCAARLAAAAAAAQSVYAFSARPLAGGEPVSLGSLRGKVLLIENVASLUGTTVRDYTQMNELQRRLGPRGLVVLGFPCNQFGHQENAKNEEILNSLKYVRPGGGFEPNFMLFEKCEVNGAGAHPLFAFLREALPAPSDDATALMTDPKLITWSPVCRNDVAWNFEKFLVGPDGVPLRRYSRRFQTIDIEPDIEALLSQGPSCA
Phospholipid hydroperoxide glutathione peroxidase GPX4 (Homo sapiens), sequence (P36969 whole entry, looked up): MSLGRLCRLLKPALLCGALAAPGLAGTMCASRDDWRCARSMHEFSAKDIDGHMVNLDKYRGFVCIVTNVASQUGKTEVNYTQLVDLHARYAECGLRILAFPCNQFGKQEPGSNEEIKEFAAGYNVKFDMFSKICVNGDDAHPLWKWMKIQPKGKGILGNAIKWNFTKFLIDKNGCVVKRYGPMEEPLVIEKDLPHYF
Calcium and integrin-binding protein 1 (Homo sapiens), sequence (Q99828 whole entry, looked up): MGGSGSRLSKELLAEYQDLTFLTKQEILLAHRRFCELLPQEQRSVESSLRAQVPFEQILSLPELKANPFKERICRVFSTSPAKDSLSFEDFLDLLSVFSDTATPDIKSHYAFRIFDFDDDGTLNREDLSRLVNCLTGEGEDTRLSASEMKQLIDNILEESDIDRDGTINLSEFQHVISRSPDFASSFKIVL

With `C[C@@H]1CCNC(=O)c2cc3ccc(C(=O)Nc4nc5ccccc5n4CCCN(C)C)cc3n21`, the Potency entry in test [1], in test [2], in test [6], in test [7], in [8] and in test [9] was “inactive” throughout. For the same compound, the Potency result (in test [10]; in the test with HeLa; in the test with Hek293T) was “inactive” each time. Also, in test [3], the result was inactive. Besides, the Potency in [4] is 16.3 µM (active); in test [5] it was 14.8 µM (active). Moreover, the Z-AUC in [11] was -0.825 (inactive); in [11] (measured here: PEO1 parental Z-AUC), -0.925; in test [11] (measured here: PEO4 Z-AUC), -1.11.
Turning to `CN(C)CCCCCCNC(=O)c1cccc(-c2cc(O)c3ncccc3c2)c1`, the Potency in test [12] is 8.2 µM (active); in test [4] it was 11.5 µM (active); in test [5] it was 7.28 µM (active). Besides, the Potency result (in [6]; in [8]; in the test on HeLa; in the test on JEG-3; in the test on OV90) was “inactive” each time.
For the compound `C=C(C)C(=O)O[C@H]1[C@H]2C(=C)C(=O)O[C@@H]2C[C@@H](C)[C@@H]2O[C@@H]2C(=O)[C@](C)(O)[C@@H]1OC(C)=O`, the Potency entry (in [2]; in test [6]; in test [8]; in test [10]; in the test with HeLa; in the test with OV90) was “inactive” throughout. Further, the Potency result in the test with Tov112D was “inactive”. Moreover, in test [3], the outcome was inactive. The values for the Potency (in [4]; in test [5]; in the test with Hek293T) were 2.82 µM (active), 1.42 µM (active) and 10 µM (active), respectively.
For `N#Cc1ccc2c(c1)CCN(CCC1CCC(NC(=O)c3ccnc4ccccc34)CC1)C2` (configuration not stated), the Potency result (in [1]; in test [2]; in [8]; in the test on HeLa; with Hek293T; with JEG-3) was “inactive” throughout. For the same compound, the Potency entry in the test on Tov112D was “inactive”.
Take `CCN1CCC[C@@H]1CNC(=O)c1ccc2c(c1)NC(=O)/C(=C/c1ccccc1F)S2`: the Potency entry in test [2], in test [6], in [7], in test [8], in test [9] and in [10] was “inactive” in each case. Moreover, the Potency entry in the test with HeLa, in the test on Hek293T, in the test on JEG-3 and in the test on Tov112D was “inactive” throughout. In addition, in test [3], the result was inactive. Also, the Potency in [4] is 4.59 µM (active); in test [5] it was 5.15 µM (active).
Turning to `CC(C)COc1ccc(CNC(=O)N(Cc2ccc(F)cc2)C2CCN(C)CC2)cc1`, the results for the Potency in test [12], in test [4] and in test [5] were 16.4 µM (active), 20.5 µM (active) and 18.3 µM (active), respectively. In addition, the Potency entry in test [2], in test [6], in test [7], in [8], in test [9] and in [10] was “inactive” in each case. Further, the Potency entry with HeLa, in the test with Hek293T and with Tov112D was “inactive” each time. Moreover, in test [3], the outcome was inactive.

These data come from PubChem BioAssay (NCATS).
